# NS1 inh = qHTS Assay for Inhibitors of Influenza NS1 Protein Function. AID 2326, 2010. 0.4% of 270,000 active. Potency, µM (top dose mostly 46.1 µM), for the others: top-dose activity, positive = more growth; calls by dose curve; note: actives are rising curves; nearly all actives have a fitted effect of over 50% in size
#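 Read-out: OD600 growth recovery of NS1-expressing budding yeast. Cells grown overnight at 30C in -URA glucose medium, washed, resuspended and diluted 1:100 in 2% galactose assay medium, pH 6.0. Same strain lacking NS1 served as positive control.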
# SARS PLP yeast = qHTS of Yeast-based Assay for SARS-CoV PLP; S. cerevisiae expressing SARS-CoV PLpro, growth rescue; Potency, µM (top dose mostly 32.9 µM), for the others: at the top dose activity, positive = growth rescue, usual class: activators; 0.19% of 330,000 active; calls by dose curve; note: 0% is about no effect; nearly all actives have a fitted effect of over 55% in size
# Pf growth 96h = Primary qHTS for delayed death inhibitors of the malarial parasite plastid, 96 hour incubation; P. falciparum luciferase reporter growth, 96 h; Potency, µM (doses to about 28.7 µM), inactives show at the top dose activity change, negative = inhibition, actives largely listed as inhibitors; 6.9% of 320,000 active; note: % is set by controls: 0 for no effect and ±100 for the full control effect
#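 Luminescence readout: decreased luciferase signal marks inhibited growth of reporter-expressing P. falciparum in infected red cells (2% hematocrit, 0.05% parasitemia final), exposed to compound two generations (96 h, 37 C, 5% CO2).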
# Pf growth 48h = Primary qHTS for delayed death inhibitors of the malarial parasite plastid, 48 hour incubation; P. falciparum luciferase growth in erythrocytes, 48 h; Potency, µM (doses to about 28.7 µM), for the others: at the highest dose activity change, negative = inhibition, most hits filed as inhibitors; 5.9% of 310,000 active; note: % is set by controls: 0 for no effect and ±100 for the full control effect
#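 Growth was read as firefly luciferase luminescence after a 48 h, 37 C, 5% CO2 exposure of compounds to reporter-bearing P. falciparum cultures (0.1% parasitemia, 2% hematocrit final) in Albumax-supplemented RPMI 1640.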
# An asterisk follows results filed as active; ? = inconclusive; / = no result shown; ! = repeats disagree; [ ] = remark or other dose. Only some compounds are listed: those with a hit (about 10% of all), similar ones and a draw of the others. Unless noted, calls come from the whole dose curve; as a rule, active = well fitted inhibition curve with a large enough effect; inconclusive = small, poorly fitted or top-dose-only effect, or another doubt; inactive = no such curve, though single readings can be large or run the other way. Potency is the fitted concentration of half-maximal effect.
SMILES,NS1 inh,SARS PLP yeast,Pf growth 96h,Pf growth 48h
Cc1cc(C)cc(NS(=O)(=O)c2ccc3c(c2)c(=O)n(C)c(=O)n3C)c1,4%,-6%,/,12µM*
CC(C)OP(=O)(OC(C)C)C1(O)C(=O)Nc2ccccc21 (stereo not drawn),11%,-1%,2.6µM*,-1%
Cc1ccc(C)c(NC(=O)CN(C)C(=O)c2ccc(-c3cccc(C(F)(F)F)c3)o2)c1,/,-2%,1.3µM*,1.9µM*
N=c1c2c(ncn1Cc1ccco1)Oc1ccc3ccccc3c1C2c1ccccc1 (stereo not drawn),?,-33%,?,10µM*
CN(C)C(CNC(=O)c1ccco1)c1cccs1 (stereo not drawn),/,0%,45%,16%
COc1ccc(C(O)(C(C)C)C(CN2CCOCC2)c2ccccc2)cc1 (stereo not drawn),-7%,-1%,0%,?
COc1ccc2[nH]c3c(c2c1)CCNC3C (stereo not drawn),-4%,?,9.3µM*,4%
Brc1ccccc1CNCCc1ccc2c(c1)OCO2,-11%,1%,12µM*,58%
Clc1ccc(OCc2nn3c(-c4ccncc4)nnc3s2)cc1,-91%,-1%,28%,31%
CC1=C(C(=O)Nc2ccccc2)C(c2ccc(C)o2)n2ncnc2N1 (stereo not drawn),-3%,6%,1%,/
COc1cccc(NC(=O)CN(C)C(=O)c2ccc(-c3cccc(C(F)(F)F)c3)o2)c1,/,3%,0.26µM*,0.33µM*
COc1cccc(N2CCN(C(=O)c3cn(Cc4ccccc4)nc3-c3cccnc3)CC2)c1,/,-4%,?,?
COc1cc(NC(=O)Cc2ccc(OC)c(S(=O)(=O)N3CCOCC3)c2)c(OC)cc1Cl,-16%,-4%,15µM*,?
Cc1cccc(CN2C(=O)N/C(=C/c3cc(C)n(-c4cc(C)ccn4)c3C)C2=O)c1,13%,-2%,/,12µM*
CC(=O)C1=C(C)Nc2ncnn2C1c1ccccc1 (stereo not drawn),3%,-1%,0.33µM*,32%
Cc1ccc(/C=N/NC(=O)c2ccco2)cc1,-6%,-3%,245%,150%
CCOC(=O)c1c(NC(=O)COC(=O)Cn2cnc3c2c(=O)n(C)c(=O)n3C)sc(C)c1CC,/,2%,62%,2%
COC(=O)C1=C(c2ccc(-c3ccccc3)c(F)c2)C[C@@H]2CC[C@H]1N2C(=O)NCCOc1ccccc1Cl,/,2%,?,10µM*
Cc1cccc(C)c1OCC(=O)NNC(=S)NC(=O)C1CC1,-119%,-14%,10µM*,?
COc1ccccc1C(CNC(=O)C(C)Oc1ccc(Br)cc1)N1CCCC1 (stereo not drawn),/,-3%,?,?
O=C(Cc1ccc(S(=O)(=O)N2CCOCC2)s1)Nc1nc2c(s1)CCCC2,23%,-4%,9.3µM*,?
O=C1c2cnccc2CN1Cc1ccccc1,1%,-4%,3.3µM*,41%
CCOc1ncccc1C(=O)Nc1cc(S(=O)(=O)N2CCCCC2)ccc1OC,/,3%,?,?
CCOC(=O)Cc1ccc(NCc2ccc(Cl)cc2)cc1,/,-3%,?,7%
O=C(c1cn(Cc2ccccc2)nc1-c1cccnc1)N1CCN(Cc2ccccc2)CC1,/,-2%,?,?
SMILES,NS1 inh,SARS PLP yeast,Pf growth 96h,Pf growth 48h
CCOc1ccccc1NC(=O)COC(=O)c1cc(C(=O)OC)cc([N+](=O)[O-])c1,6%,-7%,46%,16%
O=C(c1cccc(NS(=O)(=O)c2cccc(C(F)(F)F)c2)c1)N1CCOCC1,-5%,-7%,?,32%
CC(NC(=O)CCSCc1ccccc1F)c1ccccc1 (stereo not drawn),-4%,2%,?,16%
O=S(=O)(c1ccc2c(c1)oc1ccccc12)N1CCOCC1,-6%,0%,20%,13µM*
CCCCCC(O)(c1ccc(OCC)cc1)C(CN1CCOCC1)c1ccccc1 (stereo not drawn),2%,-3%,?,2.1µM*
c1cc(CNCCc2ccc3c(c2)OCO3)ccn1,-4%,0%,12µM*,-8%
COC(=O)C1=C(C)Nc2ncnn2C1c1ccc(C)o1 (stereo not drawn),-8%,4%,10µM*,-13%
CC(=O)C1=C(C)Nc2ncnn2C1c1cccc(OCc2ccccc2)c1 (stereo not drawn),-2%,-2%,0%,10µM*
Cc1ccc2c(c1)C1CN(C)CCC1N2C(=O)Cc1cccs1 (stereo not drawn),-6%,0%,0.93µM*,?
CCCN(CC(=O)Nc1ccccc1OC)C(=O)c1cccc(S(=O)(=O)NCc2ccccc2)c1,/,2%,10µM*,?
CN(C)CCNCc1ccc(OC2CCCC2)cc1,1%,-3%,9.3µM*,/
Cc1cccc(C)c1OCC(=O)NC1CC1,2%,1%,2%,2.9µM*
CNc1c(-n2cc(C(=O)OC)c(C(=O)OC)c2C(=O)OC)c(=O)n(C)c(=O)n1C,-5%,6%,-27%,-2%
COC(=O)c1ccc2c(=O)[nH]c(COC(=O)c3[nH]c(C)c(C(C)=O)c3C)nc2c1,/,-3%,/,/
COc1ccc2[nH]c3c(c2c1)CCNC3c1ccc([N+](=O)[O-])o1 (stereo not drawn),12%,-2%,7%,13µM*
CCOc1ccc(N2C(=O)S/C(=C\c3cccn3C)C2=O)cc1,8%,1%,2.9µM*,3.3µM*
Cc1cccc(NC(=O)c2cc(S(=O)(=O)N3CCc4ccccc43)cn2C)c1,-4%,1%,?,-14%
COc1ccc(S(=O)(=O)N2CCOCC2)cc1NC(=O)c1ccc(Cl)cc1,/,/,8.3µM*,-12%
Cc1nnsc1C(=O)NNC(=O)Nc1ccccc1,/,0%,?,-7%
Cc1ccccc1-n1nc(C)c2cc(C(=O)N3CCN(S(=O)(=O)c4ccc(Cl)cc4)CC3)sc21,-13%,-12%,1.9µM*,5.2µM*
COc1ccc(NC(=O)c2ccc3c(=O)n(CC4CCCO4)c(=S)[nH]c3c2)c(OC)c1 (stereo not drawn),3%,-9%,13%,-4%
N#CCCN(C(=O)COC(=O)c1cc(=O)[nH]c2ccccc12)c1ccccc1,/,19%,/,/
COc1ccc(C)c2sc(NC(=O)CCS(=O)(=O)c3ccccc3)nc12,7%,0%,5.2µM*,-21%
COc1cccc(NC(=O)CN(C)C(=O)c2cccc(S(=O)(=O)Nc3ccc(C)cc3)c2)c1,/,0%[6.58 µM],-27%,?
COC(=O)C1=C(c2ccc(F)cc2F)C[C@@H]2CC[C@H]1N2C(=O)NCc1ccc(F)cc1,/,-10%,4%,?
N#Cc1ccc(CSc2nnc(-c3ccccn3)n2-c2ccccc2)cc1,-9%,-5%,/,-16%
CN(C)CCCn1cnc2c(c1=N)C(c1ccccc1)c1ccc3ccccc3c1O2 (stereo not drawn),1%,-1%,2.1µM*,1.5µM*
C=C(C)Cc1c(C)nc(-c2ccccc2)[nH]c1=O,-8%,14%,/,?
Cc1cc(NC(=O)Cn2c(=O)n(Cc3ccccc3)c(=O)c3ccccc32)no1,3%,3%,0%,9.3µM*

# Screening results: PubChem BioAssay, National Center for Advancing Translational Sciences (NCATS)
